# Laboratory results: PMC4336329 (PLoS ONE, 2015)
# The whole screen tested about 310,000 compounds, of which about 14,000 (4.5%) showed an effect of 50% or more. The effect is printed as a negative number. Many of the other results were omitted from the sample, so strong results are more common in it than they were.
# Target: human ether-à-go-go-related gene (hERG) potassium channel (human, UniProt Q12809)
# Test: primary screen, population patch clamp on CHO cells stably expressing hERG; higher = less effect of the substance
# 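Further: peak tail current of the secondary pulse compared with the same well before compound.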
# Sequence of human ether-à-go-go-related gene (hERG) potassium channel (Q12809 whole entry, looked up): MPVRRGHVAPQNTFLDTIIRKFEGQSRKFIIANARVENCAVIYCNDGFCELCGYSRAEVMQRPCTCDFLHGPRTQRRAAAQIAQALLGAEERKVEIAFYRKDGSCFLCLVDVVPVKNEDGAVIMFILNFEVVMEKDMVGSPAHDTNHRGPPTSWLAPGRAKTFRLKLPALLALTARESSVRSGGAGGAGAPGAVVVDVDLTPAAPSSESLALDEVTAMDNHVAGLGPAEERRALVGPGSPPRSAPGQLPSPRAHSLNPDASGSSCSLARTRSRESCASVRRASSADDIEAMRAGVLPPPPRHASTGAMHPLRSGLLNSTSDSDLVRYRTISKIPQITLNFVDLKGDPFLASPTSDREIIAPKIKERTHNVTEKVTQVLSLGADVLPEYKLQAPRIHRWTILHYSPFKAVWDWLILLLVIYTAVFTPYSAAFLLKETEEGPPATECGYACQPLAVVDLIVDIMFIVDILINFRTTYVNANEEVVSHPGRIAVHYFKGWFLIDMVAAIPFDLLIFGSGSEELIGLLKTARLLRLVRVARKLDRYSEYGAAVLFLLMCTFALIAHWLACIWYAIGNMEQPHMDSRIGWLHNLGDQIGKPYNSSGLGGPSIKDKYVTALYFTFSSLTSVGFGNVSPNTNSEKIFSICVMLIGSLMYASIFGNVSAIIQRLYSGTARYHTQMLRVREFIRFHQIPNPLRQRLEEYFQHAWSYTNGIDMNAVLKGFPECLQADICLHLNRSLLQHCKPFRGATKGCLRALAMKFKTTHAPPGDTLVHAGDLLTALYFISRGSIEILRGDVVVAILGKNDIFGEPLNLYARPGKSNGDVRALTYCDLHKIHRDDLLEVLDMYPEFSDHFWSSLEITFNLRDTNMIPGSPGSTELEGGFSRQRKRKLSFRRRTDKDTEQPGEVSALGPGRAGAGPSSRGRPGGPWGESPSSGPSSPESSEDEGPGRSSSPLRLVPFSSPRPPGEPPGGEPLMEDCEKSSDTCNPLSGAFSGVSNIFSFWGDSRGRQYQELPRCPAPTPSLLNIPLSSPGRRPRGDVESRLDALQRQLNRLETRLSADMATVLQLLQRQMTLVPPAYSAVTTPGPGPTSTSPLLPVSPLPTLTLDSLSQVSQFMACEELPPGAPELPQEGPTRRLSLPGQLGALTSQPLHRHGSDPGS
row,SMILES,"hERG current change (%, negative = inhibition) at 10uM [%]"
1,Cn1c(N)c(C(=O)COC(=O)/C=C/c2ccc(OC(F)F)cc2)c(=O)n(C)c1=O,3.23
2,CC1(C)CC(O)CC(C)(C)N1CC(O)COCc1ccccc1 (stereo not drawn),11.7
3,CC(CN1CCC(O)CC1)c1ccccc1 (stereo not drawn),10.6
4,CCOC(=O)C1(Cc2ccccc2)CCCN(C(=O)c2ccc(-n3ccnc3)cc2)C1 (stereo not drawn),-58.4
5,COCc1cc(=O)n2[nH]c(-c3cccc(Br)c3)cc2n1,-24.2
6,CNC(=S)N(CCc1c(C)[nH]c2ccc(OC)cc12)Cc1cccnc1,9.25
7,CCn1cc(/C=C(\NC(=O)c2ccc(OC)c(OC)c2)C(=O)N2CCN(C)CC2)c2ccccc21,-32.8
8,Br.O=C(CN1CCCCC1)c1ccc(OC(F)F)cc1,-69.6
9,COc1cccc(C(=O)C2CCCN(C(=O)CCc3scnc3C)C2)c1 (stereo not drawn),-12.7
10,CCn1cc(CN2CCC(C(=O)Nc3cccc(-c4cccc(Cl)c4)c3)CC2)cn1,-67.9
11,CCN(CC)CCNc1nc(-n2nc(C)cc2C)nc2sc3c(c12)CC(C)(C)OC3,-55.4
12,Cc1ccc(NC(=O)CSCC(=O)N2CCN(C(=O)c3ccco3)CC2)cc1,-21.6
13,CCS(=O)(=O)Nc1ccc(C2=NN(S(=O)(=O)CC)C(c3cccs3)C2)cc1 (stereo not drawn),-9.32
14,CCOc1ccc(NC2OCC(O)C(O)C2O)c([N+](=O)[O-])c1 (stereo not drawn),33.2
15,COc1ccc(S(=O)(=O)N/N=C/c2ccc(OCCN3CCOCC3)c(OC)c2)cc1,1.42
16,CCOC(=O)N1CCN(C(=O)C2CCN(C(=O)c3ccc(C(C)(C)C)cc3)CC2)CC1,-31
17,O=Cc1ccccc1-c1cn(CN2C(=O)c3ccccc3C2=O)nn1,3.42
18,O=C(CN1CCOCC1)N/N=C/c1ccccc1,-14.4
19,CCOC(=O)C1CCN(C(c2ccccn2)c2c(C)[nH]c3ccccc23)CC1 (stereo not drawn),-19.8
20,CC(C)(C)OC(=O)NCc1n[nH]c(=S)n1C1CC1,14.5
21,Cc1ccc(S(=O)(=O)N2CCCC2CNC(=O)c2ccccc2)cc1 (stereo not drawn),-9.34
22,CCOCC(=O)N1CCN(c2cccc(Cl)c2)CC1,8.4

row,SMILES,"hERG current change (%, negative = inhibition) at 10uM [%]"
1,OCCNCCCCOc1ccc(F)cc1,4.18
2,O=C(Cc1csc(-c2ccccc2)n1)NCc1ccco1,-1.66
3,COc1ccc(NC(=O)CS(=O)CC(=O)Nc2ccc(-n3cnnn3)c(C)c2)cc1 (stereo not drawn),12.4
4,CC(=O)c1ccc(-n2nncc2C)cc1,19.8
5,OCC1(Cc2ccc(F)cc2)CCCN(CCc2ccccc2)C1 (stereo not drawn),-45.5
6,COC(=O)C1=C(c2ccc(F)cc2OCc2ccccc2)C[C@@H]2CC[C@H]1N2C(=O)NCc1ccc(F)cc1,-5.76
7,O=C(CSc1nncn1-c1ccccc1)N1CCCC1,2.66
8,CC1CCCN(C(=O)C2CCN(c3nc(-c4ccccc4)nc4c3CCC4)CC2)C1 (stereo not drawn),-55.1
9,c1ccc2c(CNC3CCCCCC3)c[nH]c2c1,-20.8
10,CN(/N=C/c1c[nH]c2ccccc12)c1cnn(-c2ccc(F)c(Cl)c2)c(=O)c1Cl,-5.66
11,O=C(COc1ccc(Br)cc1Br)NC(=S)N1CCCc2ccccc21,-2.7
12,COc1ccc(CCN(C)C(=O)CSc2nnc(-c3ccco3)o2)cc1OC,-21.3
13,COc1ccc(NC(=O)C23CC4CC(C2)CC(n2cnc(Br)n2)(C4)C3)c(C)c1,-9.06
14,Cc1cc(NC(=O)C(=O)NCCN2CCN(S(C)(=O)=O)CC2)ccc1Br,-21.3
15,COc1cccc(OCc2nnc(SCC(=O)NCc3ccco3)n2C)c1,-0.586
16,N#Cc1ccc(S(=O)(=O)N2CCN(c3ncccn3)CC2)cc1,-17.9
17,CCOC(=O)c1sc(NC(=O)CSc2nncn2C)nc1C,9.68
18,Cc1ccc(NC(=O)CSc2nc(=O)n(CCCN(C)C)c3c2CCC3)c(C)c1,-50.6
19,Cc1nc(SCC(=O)NC(=O)NC(C)(C)C)nc(C)c1C,-8.95
20,Oc1c(Br)cc(Cl)cc1C=Nc1ccc(N2CCOCC2)cc1,19.6
21,CC(=O)N1CCC(N2CCN(c3ccccc3F)CC2)CC1,0.444
22,CCC(C)Nc1nc(-c2ccccn2)nc2ccccc12 (stereo not drawn),-50.2

row,SMILES,"hERG current change (%, negative = inhibition) at 10uM [%]"
1,O=C(CN1CCCCCC1)NN(Cc1ccccc1)c1ccccc1.O=C(O)C(=O)O,-72.3
2,CN1CCN(CCc2nc3cc(NC(=O)COc4ccc([N+](=O)[O-])cc4)ccc3n2C)CC1,16.1
3,NC(=O)c1ccsc1NC(=O)CS(=O)(=O)c1ccc(F)cc1,-68.2
4,Clc1ccc(-c2noc(CN(Cc3ccccn3)CC3CCCO3)n2)cc1 (stereo not drawn),-28.5
5,CCOC(=O)c1cc(-c2ccccc2)n(CC(=O)Nc2ccc(OC)cc2)c1C,6.19
6,COc1ccc(O)c(-c2cc(-c3ccccc3[N+](=O)[O-])[nH]n2)c1,-11.7
7,CCN1CCN(CCNC(=O)c2ccc(CS(=O)(=O)c3ccccc3C)o2)CC1,-1.23
8,Cc1ccccc1N=CC=C1OC(C)(C)C(C)(C)O1,-1.54
9,CSc1nc2nc3c(c(=O)n2[nH]1)CN(Cc1ccccc1)CC3,-20.5
10,Br.O=C(CN1C2=NCCN2c2ccccc21)c1cccs1,-31.3
11,O=C(NCCC(=O)N1CCN(c2ccccc2O)CC1)c1ccc(Br)cc1,-13.3
12,CN(CC(=O)Nc1ccc(OC(F)(F)F)cc1)C(=O)C1CCC1,-1.21
13,Cc1cc(N2CCCCC2)n2nc(C)c(-c3ccccc3)c2n1,13.3
14,COc1ccc(-c2nn(C)c3sc(C(=O)NCCN(C)C)cc23)cc1OC,15.4
15,Cc1cc(C=C2C(=O)c3ccccc3C2=O)c(C)n1-c1ccccc1,7.13
16,COC(=O)C1=C(c2ccc(F)cc2OCc2ccccc2)C[C@@H]2CC[C@H]1N2C(=O)NCc1cccc(OC)c1,2.72
17,CCn1c(NC(=O)C2CCCCC2)nc2ccccc21,8.36
18,CC(=O)c1cccc(NC(=O)C2CCCN(S(C)(=O)=O)C2)c1 (stereo not drawn),8.02
19,CCOC(=O)c1ccc(S(=O)(=O)NNC(=O)COc2cccc(C)c2)cc1,34.6
20,CN(Cc1ccccc1)S(=O)(=O)c1ccc(OCC(=O)NCc2ccncc2)cc1,-53.6
21,Oc1ccc(-c2nnc(Nc3cccc(O)c3)c3ccccc23)cc1,-7.99
22,Cc1ccccc1NC(=O)CSc1nnc(-c2ccccc2)n1-c1ccccc1,-51.4

row,SMILES,"hERG current change (%, negative = inhibition) at 10uM [%]"
1,COc1cc(OC)c(C2=NOC(C(=O)Nc3ccc4c(c3)OCO4)C2)cc1Cl (stereo not drawn),10.7
2,O=C(Nc1ccc(Cl)cn1)c1cccc(S(=O)(=O)N2CCCC2)c1,-50.9
3,CCCCCc1ccc(OCCC[n+]2ccccc2)c(CCCCC)c1.[Cl-],-75.7
4,O=C(COc1ccc(Cl)cc1Cl)NCCCNC(=O)c1cnccn1,-56.5
5,COc1ccc(N2CCN(C3CCCN(Cc4ccccc4OCCO)C3)CC2)cc1 (stereo not drawn),-24.1
6,CCOC(=O)c1c(C)oc2cc(Cl)c(O)c(CN(C)C)c12,-6.79
7,CC1C(=O)C(C)C(c2ccco2)NC1c1ccco1.Cl (stereo not drawn),13.9
8,COCCNC(=O)c1cc2sc3ccccc3c2s1,-8.28
9,O=C(/C=C/c1ccc(F)cc1)Nc1ccc(S(=O)(=O)N2CCOCC2)cc1,9
10,Cc1ccc(-n2cc(S(=O)(=O)c3ccc(C)cc3)[nH]c2=O)cc1,4.72
11,CC1(C)Cc2c(sc3c2c(=N)n(Cc2ccco2)c(=O)n3Cc2ccccc2)CO1,-12.5
12,COc1ccccc1CC(NC(C)=O)C(=O)NC1CCN(C(=O)Nc2ccccc2F)CC1 (stereo not drawn),28.3
13,O=C(OCc1ccccc1Cl)C1CC(=O)N(Cc2ccco2)C1 (stereo not drawn),11.4
14,CCOCCCNC(=S)Nc1ccc2nc(N3CCOCC3)cc(C)c2c1,-7.68
15,O=C1/C(=C\c2ccsc2)NC(=S)N1c1ccccc1,15.4
16,COc1ccc(OCC(NS(=O)(=O)c2ccc(-n3cnnn3)cc2)C(C)C)cc1 (stereo not drawn),-52.2
17,CCCCCCc1nnc(N)s1,-0.995
18,CNS(=O)(=O)c1ccc(Oc2ccc(S(=O)(=O)NC)cc2)cc1,13.2
19,COc1ccc(NC(=O)COC(=O)CN2C(=O)NC(C)(C)C2=O)cc1,2.55
20,COC(=O)c1cc(-c2ccc(OC)c(OC)c2)c2c(=O)[nH]c(=O)n(C)c2n1,21.3
21,CC(CCc1ccccc1)NC(=O)CNC(=O)COc1ccccc1 (stereo not drawn),-0.873
